PubChem BioAssay (Tox21)
Values joined by “and” are separate entries in the source; they are usually repeats but may differ in a detail not shown here. Equal values may be shown once. Records with an inconclusive call do not appear. The source holds several records for some structures; these can differ, active in one and inactive in another. Active and inactive are the calls of the source. Unless noted, calls come from the whole dose curve; as a rule, active = well fitted curve in the direction sought with a large enough effect in the repeat runs; inconclusive = weak or mixed curves; inactive = no such curve, though single readings can be large; an effect the other way counts as inactive or inconclusive.

How the values were obtained:
[1] = qHTS assay to identify small molecule agonists of the NFkB signaling pathway - cell viability counter screen (AID 1159515; calls by dose curve; note: nearly all actives have a fitted effect of over 55% in size; note: potency is the fitted concentration of half-maximal effect)
Method in brief: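 Tox21 library compounds were tested for cytotoxicity against NFkB-bla ME-180 cells during a 5 hr exposure at 37 C. CellTiter-Glo luminescence served as the viability read-out.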

[2] = qHTS assay to identify small molecule agonists of the endoplasmic reticulum stress response signaling pathway - cell viability counter screen (AID 1159517; calls by dose curve; note: nearly all actives have a fitted effect of over 50% in size; note: potency is the fitted concentration of half-maximal effect)
Method in brief: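 After overnight attachment, ESRE-bla HeLa cells were treated with Tox21 library compounds for 5 hr. CellTiter-Glo luminescence, read 30 min post-addition at room temperature, reported viability.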

[3] = qHTS assay to identify small molecule antagonists of the retinoid-related orphan receptor gamma (ROR-gamma) signaling pathway - cell viability counter screen (AID 1159520); note: nearly all actives have a fitted effect of over 50% in size; note: potency is the fitted concentration of half-maximal effect
Method in brief: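 Cytotoxicity was read from cellular ATP (CellTiter-Glo luminescence) after 16 hr at 37 C with 1 uM doxycycline induction. The inducer was added 2 hr after compound transfer to Tet-on ROR gamma CHO cells.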

[4] = target: Nuclear receptor ROR-gamma (Homo sapiens) (UniProt P51449); assay: qHTS assay to identify small molecule antagonists of the retinoid-related orphan receptor gamma (ROR-gamma) signaling pathway (AID 1159521; note: nearly all actives have a fitted effect of over 50% in size; note: potency is the fitted concentration of half-maximal effect)
Method in brief: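 Test compounds were applied to Tet-on RORγ CHO cells 2 h ahead of doxycycline hyclate (1 uM final). Luciferase reporter activity was quantified by luminescence after 16 h at 37 C and 5% CO2.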

[5] = qHTS assay to identify small molecule agonists of the AP-1 signaling pathway - cell viability counter screen (AID 1159525; calls by dose curve; note: nearly all actives have a fitted effect of over 55% in size; note: potency is the fitted concentration of half-maximal effect)
Method in brief: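 Intracellular ATP by Cell Titer Glo luminescence (30 min, RT) in the same ME-180 AP-1-bla wells after the 5 h compound exposure at 37 °C. Normalised to tetra n-octyl ammonium bromide and DMSO controls.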

[6] = target: Retinoic acid receptor RXR-alpha (Homo sapiens) (UniProt P19793); assay: qHTS assay to identify small molecule agonists of the RXR signaling pathway (AID 1159527; calls by dose curve; note: nearly all actives have a fitted effect of over 35% in size; note: potency is the fitted concentration of half-maximal effect)
Method in brief: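 Using 9-cis retinoic acid as the reference agonist, chemicals were tested in HEK 293T cells […] for 16 hr; substrate loading lasted 2 hr at room temperature.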

[7] = qHTS assay to identify small molecule agonists of the RXR signaling pathway - cell viability counter screen (AID 1159529); note: nearly all actives have a fitted effect of over 50% in size; note: potency is the fitted concentration of half-maximal effect
Method in brief: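 Compounds dissolved in DMSO were pinned onto HEK 293T cells carrying a beta-lactamase reporter under RXR-alpha control and incubated 16 hr. Cytotoxicity was then quantified by CellTiter-Glo luminescence.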

[8] = qHTS assay to identify small molecule antagonists of the retinoic acid receptor (RAR) signaling pathway (AID 1159552; note: nearly all actives have a fitted effect of over 50% in size; note: potency is the fitted concentration of half-maximal effect)
Method in brief: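 Test chemicals and DMSO controls were pin-transferred onto C3RL4 cells a day after seeding; retinol (1 uM final) followed at once. Luminescent reporter output was quantified after 6 hr of co-incubation and 30 min with detection reagent.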

[9] = qHTS assay to identify small molecule agonists of the retinoic acid receptor (RAR) signaling pathway (AID 1159553); note: potency is the fitted concentration of half-maximal effect
Method in brief: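 In this cell-based screen, 1,000 C3RL4 cells per well were cultured overnight, dosed with test chemicals in DMSO for 6 hr, and assessed for RARE luciferase luminescence.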

[10] = qHTS assay to identify small molecule antagonists of the estrogen related receptor (ERR) signaling pathway from Tox21 library - cell viability counter screen (AID 1224834); note: nearly all actives have a fitted effect of over 30% in size; note: potency is the fitted concentration of half-maximal effect
Method in brief: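 Counter screen run in ERR cells (2,000 cells/well): cells pre-incubated 6 h, then treated with compounds for 17.5 h at 37 C. Fluorescence was read 30 min after CellTiter-Fluor addition.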

[11] = qHTS assay to identify small molecule antagonists of the retinoid acid receptor (RAR) signaling pathway - cell viability counter screen (AID 1159551); note: nearly all actives have a fitted effect of over 35% in size; note: potency is the fitted concentration of half-maximal effect
Method in brief: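 In this counter screen, the RARE-luciferase line C3RL4 was exposed for 6 h at 37 C and 5% CO2 to compounds with retinol at 1 uM final. Cellular ATP, read by luminescence, served as the viability measure.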

[12] = qHTS assay to identify small molecule antagonists of the vitamin D receptor (VDR) signaling pathway - cell viability counter screen (AID 743225); note: nearly all actives have a fitted effect of over 50% in size; note: potency is the fitted concentration of half-maximal effect
Method in brief: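 Compounds were pinned onto VDR-bla HEK 293T cells together with 1-alpha,25-dihydroxyvitamin D3 at 3 nM final. After 16 h at 37C and 5% CO2 plus the reporter readout, cell viability was measured by CellTiter-Glo luminescence (30 min, room temperature).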

[13] = qHTS assay to identify small molecule agonists of the AP-1 signaling pathway (AID 1159526; calls by dose curve)

Retinoic acid receptor RXR-alpha (Homo sapiens), sequence (P19793 whole entry, looked up): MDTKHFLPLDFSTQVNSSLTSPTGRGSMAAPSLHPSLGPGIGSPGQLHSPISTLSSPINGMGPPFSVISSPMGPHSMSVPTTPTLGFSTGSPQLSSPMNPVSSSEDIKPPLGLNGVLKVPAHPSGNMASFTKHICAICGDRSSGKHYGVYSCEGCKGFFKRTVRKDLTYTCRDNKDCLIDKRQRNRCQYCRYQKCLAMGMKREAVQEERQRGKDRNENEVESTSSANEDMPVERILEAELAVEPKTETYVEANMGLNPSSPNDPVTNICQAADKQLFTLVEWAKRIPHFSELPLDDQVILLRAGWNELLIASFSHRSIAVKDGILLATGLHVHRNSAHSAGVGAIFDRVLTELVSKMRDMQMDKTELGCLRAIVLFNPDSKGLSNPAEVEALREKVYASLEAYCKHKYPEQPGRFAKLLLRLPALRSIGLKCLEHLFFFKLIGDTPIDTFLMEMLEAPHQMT

SMILES	Potency [1]	Potency [2]	Potency [3]	Potency [4]	Potency [5]	Potency [6]	Potency [7]	Potency [8]	Potency [9]	Potency [10]	Potency [11]	Potency [12]	Potency [13]
c1ccc(N=NNc2ccccc2)cc1	inactive	inactive	inactive	inactive	inactive	inactive	inactive	inactive	3.17 µM (active) and 7.7 µM (active)	39.9 µM (active) and 27.3 µM (active)			
CCCCc1ccccc1	inactive	inactive	inactive	inactive	inactive		inactive			inactive	inactive		
CC(O)C(=O)[O][Hg][c]1ccccc1 (stereo unspecified)	0.871 µM (active)	1.1 µM (active)	1.37 µM (active)	486 nM (active)	2.45 µM (active)		1.95 µM (active)				13.7 µM (active)	1.74 µM (active)	
CCCCCCCCCCCCCCn1cc[n+](C)c1	inactive	6.18 µM (active) and 19.3 µM (active) and inactive	27.4 µM (active) and 34 µM (active) and inactive		49.1 µM (active) and 48.5 µM (active) and inactive	inactive	19.5 µM (active)	13.7 µM (active) and 24.1 µM (active) and inactive	inactive	27.4 µM (active) and 30.3 µM (active)			
c1ccc2c(c1)cc1ccc3cccc4ccc2c1c34	inactive	inactive	inactive	inactive	inactive		inactive	inactive	11.1 µM (active)		inactive		
CCN(CC)C(=S)S	13.8 µM (active)	inactive	inactive	27.5 µM (active) and 9.63 µM (active) and 12.2 µM (active)	38.7 µM (active)							inactive	
Cc1ccc([N+](=O)[O-])[c]2c1[O][Hg]2	6.01 µM (active)	23.9 µM (active)	1.19 µM (active)	376 nM (active)	6.01 µM (active)		3.01 µM (active)	1.5 µM (active)		5.31 µM (active)		3.01 µM (active)	
N#Cc1sc2c(=O)c3ccccc3c(=O)c=2sc1C#N	1.95 µM (active)	6.92 µM (active)	2.17 µM (active)	13700 nM (active)	0.389 µM (active)		9.77 µM (active)	30.6 µM (active)		48.6 µM (active)	27.3 µM (active)	11 µM (active)	
[Cl][Hg][c]1ccccc1	3.89 µM (active)	11 µM (active)	1.09 µM (active)	611 nM (active)	1.38 µM (active)		1.23 µM (active)	1.09 µM (active)		3.44 µM (active)		0.692 µM (active)	
CCC(C)Nc1c([N+](=O)[O-])cc(C(C)(C)C)cc1[N+](=O)[O-] (stereo unspecified)	inactive	inactive	inactive	inactive	inactive			inactive		inactive	inactive	inactive	inactive
CCN1CCC2(CC1)COc1cc3c(cc12)N(C(=O)c1ccc(-c2ccc(-c4nnc(C)o4)cc2C)cc1)CC3		50.7 µM (active)	28.3 µM (active)	2000 nM (active)	45.2 µM (active)		3.59 µM (active)	56.4 µM (active)		17.8 µM (active)			
CN(C)C(=S)SSC(=S)N(C)C	0.674 µM (active)	inactive	33.9 µM (active) and 433 nM (active) and 422 nM (active)	85.1 nM (active) and 344 nM (active) and 266 nM (active)	5.49 µM (active) and 9.52 µM (active)		272 nM (active) and 692 nM (active) and 268 nM (active)	214 nM (active) and 306 nM (active)		339 nM (active) and 433 nM (active) and 473 nM (active)		27.2 µM (active) and 24.5 µM (active)	
O=C(N[C@H]1N=C(c2ccccc2F)c2cccc3c2N(CC3)C1=O)c1cc2ccccc2[nH]1	inactive	inactive	inactive	inactive	inactive	inactive	inactive	inactive	inactive		inactive	inactive	
Oc1cc(Cl)c(Cl)c(Cl)c1Cl	inactive	inactive	53.2 µM (active)	23800 nM (active)	inactive		inactive	53.2 µM (active)	inactive		inactive		
CC(=O)[O][Pb]([c]1ccccc1)([c]1ccccc1)[c]1ccccc1	0.871 µM (active)	24.5 µM (active)	0.77 µM (active)	193 nM (active)	15.5 µM (active)		2.45 µM (active)	0.486 µM (active)		2.73 µM (active)	9.69 µM (active)	0.977 µM (active)	
CCC[CH2][Sn]([CH2]CCC)([CH2]CCC)[CH2]CCC	30.9 µM (active)	21.9 µM (active)	10.9 µM (active)	6110 nM (active)	21.9 µM (active)	0.0871 µM (active)	21.9 µM (active)	9.69 µM (active)	inactive	27.3 µM (active)	43.3 µM (active)	49 µM (active)	
